# Laboratory results reported in PubChem BioAssay (Tox21).
# Several values for one entry are separate records, joined by “and”; a condition that tells them apart may be missing. Equal values may be shown once. Inconclusive results are not listed. Where a call stands in place of a potency, no number is given. A structure can be active in one record and inactive in another. Activity calls are given as the source filed them. Unless noted, calls follow the shape of the full dose curve.
# Key:
# [1] = Nuclear factor erythroid 2-related factor 2/antioxidant responsive element (Nrf2/ARE) small molecule agonists: qHTS cell viability counter screen in human keratinocytes (AID 1919968; active = well fitted curve in the direction sought with a large enough effect in the repeat runs; an effect the other way counts as inactive or inconclusive; also: nearly all actives have a fitted effect of over 55% in size; also: potency is read from the fitted curve at half-maximal effect)
# Method in brief: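 KeratinoSens cells (HaCaT keratinocytes stably carrying an ARE-luciferase reporter) were seeded at 1,500 cells/well and rested 5 h at 37 C/5% CO2. They were then exposed to compounds in DMSO for 23 h. Viability was read by CellTiter-Fluor fluorescence after 1 h.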
# [2] = Nuclear factor erythroid 2-related factor 2/antioxidant responsive element (Nrf2/ARE) small molecule agonists: luciferase reporter gene qHTS assay in human keratinocytes (AID 1919969); also: nearly all actives have a fitted effect of over 35% in size; also: potency is read from the fitted curve at half-maximal effect
# [3] = target: Gonadotropin-releasing hormone receptor (Homo sapiens) (UniProt P30968); assay: Human gonadotropin-releasing hormone receptor (GnRHR) small molecule agonists, calcium flux assay in GnRHR-HEK293 cells (AID 1920063); also: nearly all actives have a fitted effect of over 35% in size
# Method in brief: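 HEK293 cells stably expressing human GnRHR were plated 18 h at 37 °C, loaded with calcium dye 1 h at 37 °C, then given compound in agonist mode; fluorescence (Ex/Em 480/540) read kinetically for 3 min at 1 s intervals.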
# [4] = target: KiSS-1 receptor (Homo sapiens) (UniProt Q969F8); assay: Human kisspeptin (KISS1R) small molecule agonists, calcium flux assay in KISS1R-HEK293 cells (AID 1920064; active = well fitted curve in the direction sought with a large enough effect in the repeat runs; an effect the other way counts as inactive or inconclusive)
# Method in brief: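 HEK293 cells stably expressing human KISS1R were plated 18 h at 37 °C, loaded with calcium dye for 1 h at 37 °C, then given compound by pin tool. Fluorescence (Ex/Em 480/540) was read kinetically for 3 min.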
# [5] = G protein-coupled receptor (GPCR) small molecule agonists, calcium flux assay: HEK293 wild type cell line counter screen (AID 1920065)
# Method in brief: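 Cells were plated and cultured 18 h at 37 C/5% CO2, then loaded with calcium dye for 1 h at 37 C. Compounds in DMSO were pin-transferred in agonist mode, and fluorescence (Ex/Em 480/540) was read kinetically for 3 min at 1 s intervals.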
# [6] = p53 small molecule agonists, cell-based qHTS assay with human liver microsomes (AID 1963577);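 also: p53 response element beta-lactamase reporter cells with liver microsomes plus NADPH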
# Method in brief: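 16 h, 37 C exposure of p53RE-bla cells to compounds with human liver microsomes and NADPH (0.5 mg/mL final each); detection via LiveBLAzer mixture, 2 h dark at room temperature.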
# [7] = p53 small molecule agonists, cell-based qHTS assay with rat liver microsomes (AID 1963578)
# Method in brief: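 With rat liver microsomes and NADPH present (0.5 mg/mL final each), p53RE-bla cells are treated with compound for 16 h at 37 C. LiveBLAzer detection mixture is then applied for 2 h at room temperature in the dark.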
# [8] = p53 small molecule agonists, cell-based qHTS assay with human liver microsomes: qHTS cell viability counter screen (AID 1963579); also: nearly all actives have a fitted effect of over 45% in size; also: potency is read from the fitted curve at half-maximal effect
# Method in brief: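 In this multiplexed counter screen, the reporter plates were subsequently treated with CellTiter-Glo so that cell viability, reflected by luminescence, could be recorded for p53RE-bla cells dosed 16 h with compounds under microsomal activation (HLM and NADPH).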
# [9] = p53 small molecule agonists, cell-based qHTS assay: qHTS cell viability counter screen (AID 1963581); also: nearly all actives have a fitted effect of over 45% in size
# Method in brief: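 p53RE-bla HCT-116 cells were exposed to compounds for 16 h at 37 C; after the beta-lactamase FRET read in the same wells, CellTiter-Glo was added and luminescence (intracellular ATP) read after 30 min at room temperature.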
# [10] = target: 5-hydroxytryptamine receptor 2A (Homo sapiens) (UniProt P28223); assay: 5-hydroxytryptamine receptor 2A (HTR2A) small molecule antagonists, cell-based qHTS assay (AID 1963586); also: nearly all actives have a fitted effect of over 45% in size
# Method in brief: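 Antagonist-mode intracellular calcium assay: DOI (4 nM) added after 5 min compound pre-incubation at room temperature to dye-loaded HTR2A-CHO cells. Fluorescence followed for 3 min, sampled every second.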
# [11] = target: 5-hydroxytryptamine receptor 2A (Homo sapiens) (UniProt P28223); assay: 5-hydroxytryptamine receptor 2A (HTR2A) small molecule agonists, cell-based qHTS assay (AID 1963587); also: nearly all actives have a fitted effect of over 30% in size
# Method in brief: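 Kinetic calcium-flux fluorescence (2 min, 1 sec intervals) after compound addition in agonist mode. HTR2A-CHO cells were cultured 18 h, then dye-loaded 1 h at 37 C.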
# [12] = target: Muscarinic acetylcholine receptor M1 (Homo sapiens) (UniProt P11229); assay: Cholinergic receptor muscarinic 1 (CHRM1) small molecule antagonists, cell-based qHTS assay (AID 1963588); also: nearly all actives have a fitted effect of over 40% in size
# Method in brief: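 CHRM1-CHO calcium-flux assay, antagonist mode. Cells were seeded 18 h, dye-loaded 1 h at 37 C and given compound for 5 min at RT, then acetylcholine was added at 50nM. FDSS fluorescence was read 3 min; 15 concentrations, three runs.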
# [13] = target: Muscarinic acetylcholine receptor M1 (Homo sapiens) (UniProt P11229); assay: Cholinergic receptor muscarinic 1 (CHRM1) small molecule agonists, cell-based qHTS assay (AID 1963589); also: nearly all actives have a fitted effect of over 35% in size
# Method in brief: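 CHO cells stably expressing human CHRM1, seeded 18 h at 37 C/5% CO2, dye-loaded 1 h at 37 C, then given compound in agonist mode; intracellular calcium fluorescence read kinetically at 1 s intervals. Fifteen concentrations, three independent runs.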
# [14] = cAMP Responsive Elements (CRE) small molecule agonists, cell-based qHTS assay (AID 1963590)
# Method in brief: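 CRE-bla HEK 293T cells in DMEM with 10% dialyzed FBS, NEAA, pyruvate and 25 mM HEPES were plated 18 h at 37 C/5% CO2, then exposed to compounds in DMSO for 3 h before LiveBLAzer B/G FRET substrate addition.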
# [15] = cAMP Responsive Elements (CRE) small molecule antagonists, cell-based qHTS assay (AID 1963591; active = well fitted inhibition curve with a large enough effect in the signal ratio in the repeat runs, not every such curve was filed as active; the % refers to the signal ratio)
# Method in brief: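 CRE-bla HEK293T cells were plated 18 h at 37 °C/5% CO2, pinned with compound in DMSO, then stimulated with NKH477 at 0.25 uM final for 3 h. LiveBLAzer B/G FRET substrate was added and plates incubated 2 h at room temperature.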
# [16] = target: Beta-2 adrenergic receptor (Homo sapiens) (UniProt P07550); assay: Adrenergic beta2 receptor (ADRB2) small molecule antagonists, cell-based qHTS assay (AID 1963592); also: series mostly up to about 92 µM; nearly all actives have a fitted effect of over 50% in size
# Method in brief: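 Cells (CHO, stable ADRB2 overexpression) incubated 18-20hr at 37C; compounds added from DMSO; agonist mix (1nM isoproterenol, 100uM IBMX, 25uM Ro-20-1724) added; 0.5hr RT; d2-cAMP and anti-cAMP-cryptate added; 1hr RT; 665/615 nm read.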
# [17] = target: Beta-2 adrenergic receptor (Homo sapiens) (UniProt P07550); assay: Adrenergic beta2 receptor (ADRB2) small molecule agonists, cell-based qHTS assay (AID 1963593);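 also: CHO cells stably overexpressing human ADRB2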
# Method in brief: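 CHO cells stably over-expressing ADRB2 were plated overnight at 37C, then dosed with compounds plus a stimulation mix containing 100uM IBMX and 25uM Ro-20-1724 for 0.5hr at room temperature. cAMP was measured by HTRF competition, 1hr.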
# [18] = target: D(2) dopamine receptor (Homo sapiens) (UniProt P14416); assay: Dopamine D2 receptor (DRD2) small molecule agonists, cell-based qHTS assay (AID 1963594); also: nearly all actives have a fitted effect of over 35% in size
# Method in brief: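 cAMP accumulation in DRD2-HEK293 cells measured by HTRF after 1 h detection; compounds added 10 min before NKH477 (200nM […]) forskolin-analogue stimulation, 30 min at room temperature, with Ro20-1724 present at 0.1 mM final.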
# [19] = target: D(2) dopamine receptor (Homo sapiens) (UniProt P14416); assay: Dopamine D2 receptor (DRD2) small molecule antagonists, cell-based qHTS assay (AID 1963595; active = well fitted inhibition curve with a large enough effect in the signal ratio in the repeat runs, with a control signal flat; the % refers to the signal ratio)
# Method in brief: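 HEK293 cells stably expressing DRD2 were preincubated with 0.1 mM Ro20-1724, then with compound for 10 min at room temperature. Cells were stimulated with 200 nM NKH477 plus 12 nM quinpirole for 30 min, and cAMP was read by HTRF.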
# [20] = p53 small molecule agonists, cell-based qHTS assay with rat liver microsomes: qHTS cell viability counter screen (AID 1963580); also: nearly all actives have a fitted effect of over 45% in size
# Method in brief: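 Intracellular ATP, by CellTiter-Glo luminescence, defines viability. HCT-116 p53RE-bla cells, 4,000 per well, were compound-treated in the presence of rat liver microsomes and NADPH for 16 h at 37 C.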
# Gonadotropin-releasing hormone receptor (Homo sapiens), sequence (P30968 whole entry, looked up): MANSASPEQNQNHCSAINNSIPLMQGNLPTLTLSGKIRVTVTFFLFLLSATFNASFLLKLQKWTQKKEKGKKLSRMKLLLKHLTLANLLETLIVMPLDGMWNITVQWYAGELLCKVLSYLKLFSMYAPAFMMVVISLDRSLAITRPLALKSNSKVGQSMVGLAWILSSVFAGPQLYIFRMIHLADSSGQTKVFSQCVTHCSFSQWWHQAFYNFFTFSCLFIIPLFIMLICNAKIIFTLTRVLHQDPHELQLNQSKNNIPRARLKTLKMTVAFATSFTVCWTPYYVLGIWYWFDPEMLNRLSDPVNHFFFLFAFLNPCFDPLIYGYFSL
# KiSS-1 receptor (Homo sapiens), sequence (Q969F8 whole entry, looked up): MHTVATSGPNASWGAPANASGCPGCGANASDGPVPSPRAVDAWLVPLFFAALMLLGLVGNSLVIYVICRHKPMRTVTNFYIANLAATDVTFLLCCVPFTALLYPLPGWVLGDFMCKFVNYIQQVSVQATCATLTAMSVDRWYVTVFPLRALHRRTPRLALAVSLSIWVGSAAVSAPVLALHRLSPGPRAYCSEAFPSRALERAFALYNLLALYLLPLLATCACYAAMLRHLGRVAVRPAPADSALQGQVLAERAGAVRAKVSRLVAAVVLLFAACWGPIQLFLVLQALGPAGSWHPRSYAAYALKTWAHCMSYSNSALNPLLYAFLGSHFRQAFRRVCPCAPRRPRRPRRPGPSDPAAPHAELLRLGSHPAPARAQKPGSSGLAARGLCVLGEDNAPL
# 5-hydroxytryptamine receptor 2A (Homo sapiens), sequence (P28223 whole entry, looked up): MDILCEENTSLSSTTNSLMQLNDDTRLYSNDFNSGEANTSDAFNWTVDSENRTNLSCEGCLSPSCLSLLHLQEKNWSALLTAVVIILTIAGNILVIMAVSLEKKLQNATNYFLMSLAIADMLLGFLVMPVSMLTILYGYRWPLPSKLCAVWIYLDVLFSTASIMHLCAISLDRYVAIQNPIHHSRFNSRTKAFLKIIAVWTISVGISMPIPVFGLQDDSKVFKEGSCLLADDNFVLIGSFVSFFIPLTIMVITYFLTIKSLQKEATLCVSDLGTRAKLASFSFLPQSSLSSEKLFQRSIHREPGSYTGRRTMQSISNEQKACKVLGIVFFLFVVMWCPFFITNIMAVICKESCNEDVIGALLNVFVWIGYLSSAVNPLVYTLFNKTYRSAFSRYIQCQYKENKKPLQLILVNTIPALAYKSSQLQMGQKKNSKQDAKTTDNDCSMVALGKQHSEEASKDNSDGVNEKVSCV
# Beta-2 adrenergic receptor (Homo sapiens), sequence (P07550 whole entry, looked up): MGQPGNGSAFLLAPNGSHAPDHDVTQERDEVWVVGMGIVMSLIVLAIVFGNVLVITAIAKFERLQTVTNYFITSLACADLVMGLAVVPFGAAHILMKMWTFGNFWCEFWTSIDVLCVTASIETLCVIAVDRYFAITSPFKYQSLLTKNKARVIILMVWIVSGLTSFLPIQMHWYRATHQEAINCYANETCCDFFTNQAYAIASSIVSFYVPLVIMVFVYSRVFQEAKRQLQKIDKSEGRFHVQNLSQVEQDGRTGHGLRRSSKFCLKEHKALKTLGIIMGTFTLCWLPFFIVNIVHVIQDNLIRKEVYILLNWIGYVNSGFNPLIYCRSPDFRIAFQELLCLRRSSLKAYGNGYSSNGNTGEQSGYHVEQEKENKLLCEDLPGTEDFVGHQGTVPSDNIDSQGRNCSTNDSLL
# Muscarinic acetylcholine receptor M1 (Homo sapiens), sequence (P11229 whole entry, looked up): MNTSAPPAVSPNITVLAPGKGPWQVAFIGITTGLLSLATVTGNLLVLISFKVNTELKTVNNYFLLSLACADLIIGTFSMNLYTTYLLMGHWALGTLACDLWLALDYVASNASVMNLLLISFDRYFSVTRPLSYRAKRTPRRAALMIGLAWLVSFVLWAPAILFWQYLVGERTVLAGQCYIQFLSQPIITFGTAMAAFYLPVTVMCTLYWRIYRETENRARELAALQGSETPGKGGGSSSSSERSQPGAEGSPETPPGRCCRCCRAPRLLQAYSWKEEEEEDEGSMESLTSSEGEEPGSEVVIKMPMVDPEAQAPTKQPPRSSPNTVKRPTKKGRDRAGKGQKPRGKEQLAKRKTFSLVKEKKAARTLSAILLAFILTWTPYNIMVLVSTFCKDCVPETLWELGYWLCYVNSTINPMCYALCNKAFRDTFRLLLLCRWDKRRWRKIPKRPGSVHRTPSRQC
# D(2) dopamine receptor (Homo sapiens), sequence (P14416 whole entry, looked up): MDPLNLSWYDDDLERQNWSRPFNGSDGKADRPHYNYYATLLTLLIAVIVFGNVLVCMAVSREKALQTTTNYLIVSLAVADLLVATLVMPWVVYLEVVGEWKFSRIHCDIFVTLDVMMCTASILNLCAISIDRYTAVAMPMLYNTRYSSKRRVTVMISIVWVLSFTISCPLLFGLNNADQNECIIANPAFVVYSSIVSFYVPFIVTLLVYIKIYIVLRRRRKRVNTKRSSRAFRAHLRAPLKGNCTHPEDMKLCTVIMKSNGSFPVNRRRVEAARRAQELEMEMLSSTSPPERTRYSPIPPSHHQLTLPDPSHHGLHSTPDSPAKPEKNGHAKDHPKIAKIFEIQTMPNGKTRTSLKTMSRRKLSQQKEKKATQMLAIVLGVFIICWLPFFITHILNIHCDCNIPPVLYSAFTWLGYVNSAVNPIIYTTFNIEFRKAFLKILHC
SMILES,Potency [1],Potency [2],Potency [3],Potency [4],Potency [5],Potency [6],Potency [7],Potency [8],Potency [9],Potency [10],Potency [11],Potency [12],Potency [13],Potency [14],Potency [15],Potency [16],Potency [17],Potency [18],Potency [19],Potency [20]
Cc1cccc(O)c1C,inactive,inactive,inactive,inactive,inactive,inactive,inactive,inactive,inactive,inactive,inactive,inactive,inactive,inactive,inactive,inactive,inactive,inactive,inactive,–
C/C=C1/CC2C=CC1C2 (stereo not drawn),inactive,inactive,inactive,inactive,inactive,inactive,inactive,inactive,inactive,inactive,inactive,inactive,inactive,inactive,inactive,inactive,inactive,inactive,inactive,–
CCCCCCCCCCC(CO)CCCCCCCC (stereo not drawn),inactive,inactive,inactive,inactive,inactive,inactive,inactive,inactive,inactive,inactive,inactive,inactive,inactive,inactive,inactive,inactive,–,inactive,–,–
CS(=O)(=O)c1ccc([C@@H](O)[C@@H](CO)NC(=O)C(Cl)Cl)cc1,inactive,inactive,inactive,inactive,inactive,inactive,inactive,inactive,inactive,–,–,–,–,inactive,inactive,inactive,–,inactive,inactive,–
Cc1cn([C@H]2C[C@H](N=[N+]=[N-])[C@@H](CO)O2)c(=O)[nH]c1=O,inactive,inactive,inactive,inactive,inactive,inactive,inactive,inactive,–,–,–,–,–,inactive,inactive,inactive,–,inactive,inactive,inactive
O=C1OC(c2ccc(O)cc2)(c2ccc(O)cc2)c2ccccc21,48.2 µM (active) and inactive,24.2 µM (active) and inactive,inactive,inactive,inactive,inactive,inactive,inactive,inactive,inactive,inactive,inactive,inactive,inactive,inactive,inactive,–,inactive,inactive,–
O=S1(=O)CCCO1,inactive,inactive,inactive,inactive,inactive,inactive,inactive,inactive,–,inactive,inactive,inactive,–,–,inactive,–,inactive,inactive,inactive,–
c1cnc2c(c1)ccc1cccnc12,3.89 µM (active) and 6.11 µM (active) and 7.7 µM (active),9.69 µM (active),inactive,inactive,inactive,inactive,inactive,36.7 µM (active),inactive,inactive,inactive,inactive,inactive,–,–,inactive,inactive,inactive,inactive,–
